Experimental data taken from PubChem BioAssay.

tested on: Noggin (protein binding on small-molecule microarray); test: Noggin binders on small-molecule microarray, primary screen, biochemical, 635/667 nm fluorescence (AID 1095); conditions: 635 nm fluorescence, higher = more signal;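 further: score merges 667 nm feature fluorescence with signal to noise over triplicate slides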

SMILES | composite z-score
COc1ccc(O[C@H]2C=C[C@@H](c3ccccc3)O[C@@H]2CON=CC[C@@H]2C=C[C@H](OC(C)=O)[C@@H](COC(C)=O)O2)cc1 | 0.691
CO[C@H]1COC(=O)CC=C[C@@H](C)[C@H](NS(=O)(=O)c2ccc(C)cc2)COC(=O)CCC[C@@H]1C | 0.676
CON=CC[C@@H]1C=C[C@H](OC(C)=O)[C@@H](COC(C)=O)O1 | 0.532
C=COC[C@@H]1CN2[C@@H](CC[C@@H](C)[C@@H]2c2ccc(Br)cc2)C(=O)O1 | -0.0482
O=C1[C@H]2[C@H]3[C@H](O)[C@H](O)CC(=NOCc4ccccc4)[C@@H]3CC[C@H]2C(=O)N1Cc1ccc2c(c1)OCO2 | 0.297
COC(=O)NCC=Cc1nc(CCCO)co1 | 0.501
CO[C@H]1COC(=O)CC=C[C@H](C)[C@@H](OC)COC(=O)[C@@H](C)COC(=O)CC=C[C@@H]1C | 2.04
COC(=O)[C@@H]1CC[C@H](C)[C@@H](c2ccc(C)cc2)N1C(=O)c1ccc(C=NOC[C@@H](C)[C@H](OCc2ccccc2)C(C)C)cc1 | 0.573
COC(=O)CC=C[C@@H](C)[C@@H](C=NO[C@@H]1O[C@H](COC(C)=O)[C@@H](OC(C)=O)[C@H](OC(C)=O)[C@H]1OC(C)=O)NS(=O)(=O)c1ccc(C)cc1 | 0.521
CCOC(=O)[C@H](CC(C)C)NC(=O)CCC1CC(OC(=O)NCc2cccc3ccccc23)CC2(CCCC(COC(=O)NCCOc3ccccc3)O2)O1 (stereo partly specified) | 0.317
COc1cccc([C@H]2Oc3ccc(OC)cc3C(=NO[C@@H](C)c3cn([C@H](CO)Cc4ccccc4)nn3)[C@@H]2O)c1 | -0.335
